In all, about 69,000 compounds went through this assay and about 8,600 (12%) showed an effect of 50% or more. Many of the other results were omitted from the sample, so strong results are more common in it than they were.
Tested on: Plasmodium berghei
Assay: Screen against P. berghei liver stage (PbLuc), transformed with Luciferase, at 10uM
Type: functional, HepG2
Conditions: tested at 10 uM

Compound | INHIBITION [%]
CCS(=O)(=O)NC[C@]12COC[C@H]1CN(CCc1ccccc1)C2 | -58.7
CC(C)Oc1cccc(CN(C)C(=O)Cc2ccon2)c1 | -24.6
CC(C)c1cc(COCCCC(=O)O)no1 | 38.2
Cc1ncc(CNCC(=O)NCC(F)(F)F)n1-c1ccccc1 | 41.5
O=C(CN1CCCC1CCCO)NCc1ccccn1 (stereo not given) | 29.4
CCOc1ccc(C(=O)N2C[C@@H]3CC[C@H]2CN(C(=O)C2CCC2)C3)cc1 | 30.3
CC(C)COc1cccc(-c2nc3c([nH]2)CCNC3)c1 | 41.5
COC(=O)c1cc(C)nc(N2CCN(Cc3cc(C(C)C)no3)CC2)n1 | 23.1
Clc1ccc(N2CCC(OCC3CCCCO3)CC2)nc1 (stereo not given) | 34.5
O=C(O)c1coc(COc2cccc3cnccc23)n1 | -2.46
CCC(=O)N1CCC2(CCC(N3CCCC3)c3ccccc32)CC1 (stereo not given) | 40.8
Cc1cc(NCCSc2nccn2C)n2ncnc2n1 | 18.2
Cc1c(S(=O)(=O)N2CCOCC2)cc2c(C)cc(=O)n3c2c1CCC3 | 2.45
CC(C)(CO)N1CCN(S(=O)(=O)CCCF)CC1 | -15.565
CCOCC1(CNCc2cc(O)c3cc(C)ccc3n2)CC1 | 35.4
O=C(NCCCn1ccnc1)C1COCC(=O)N1Cc1ccccc1 (stereo not given) | 38.3
O=C(NCCc1nnc2n1CCCCC2)N1CCC2(CCCC2)CC1 | -56.9
CN1CCOC(C(=O)Nc2ccc3c(c2)nc(C2CC2)n3C)C1 (stereo not given) | 60.8
Cc1c(CN2CCCC2c2cncc(CN3CCCC3)n2)cnn1C (stereo not given) | 12.9
NC(=O)c1ccc(N2CCCCC2)c(NC(=O)c2ccc(F)cc2F)c1 | 89.1
COCC(=O)N1CCC2(CC1)CC(OC)c1ccc(F)cc12 (stereo not given) | 42.1
Cc1ccc(CNC(=O)c2nc3c(o2)CN(C(=O)c2cccnc2)C3)o1 | -21.1
O=C(NCCN1CCOCC1)c1cnc(Cc2ccc(F)cc2)s1 | 63.7
CC(C)CCc1cc(C(=O)O)nc2[nH]c(=O)[nH]c(=O)c12 | 2.29
Cc1nc(NCc2nncn2C2CC2)c2c(CC(C)C)csc2n1 | 45.4
O=S(=O)(c1ccc(F)cc1)N1CCCC1c1cc[nH]n1 (stereo not given) | 33.7
COCCO[C@H]1CCN(C(=O)C2CCOCC2)[C@H]1Cc1ccncc1 | 26.7

Compound | INHIBITION [%]
CC(=O)N1C[C@H]2CC[C@@H](C1)N(S(=O)(=O)c1ccc(C#N)cc1Cl)C2 | 38.3
CC(C)c1nn(C)c(N(C)C)c1CNCCC(=O)N(C)C | 3.19
CC(=O)c1cccc(OCC(=O)NS(=O)(=O)c2cccs2)c1 | 2.97
Cc1nc(-c2ccc(Cl)s2)sc1C(=O)NC(C)(C)C(N)=O | -39.95
c1ccc2c(N3CCCCC3Cn3cncn3)ncnc2c1 (stereo not given) | -11.1
COc1ccc(C2CCCN2Cc2nnnn2C2CC2)cc1OC (stereo not given) | 19.7
Cc1nn(C)c2nc(NC(C)c3n[nH]c(=O)[nH]3)sc12 (stereo not given) | 28.5
O=C(CN1CCCC1=O)N1CCC(O)(Cn2ccc3ccncc32)CC1 | 7.52
CCC(CC)N(C)S(=O)(=O)c1ccc(CCNC(C)=O)s1 | -79.8
COCCCC1CCCN(Cc2c(C)ccc3ncccc23)C1 (stereo not given) | 5.41
CN(C)S(=O)(=O)N1CCC(c2ccncc2)CC1 | -33.4
O=C(Nc1cccnc1)[C@H]1C[C@H]2CN(Cc3ccc(F)cc3)C[C@@H]1O2 | 63.7
Cc1nc(CN(C)CC2CCCN2c2cccnn2)oc1C (stereo not given) | -27.8
COc1ccc(S(=O)(=O)Nc2cnc(N(C)C)nc2)cc1 | 40.6
COc1cccc(OCCNCc2ccccc2)c1 | 51.5
COCCc1noc(CN2CCCC2Cn2nc(C)nc2C)n1 (stereo not given) | 64.8
Cc1ncsc1CN1CC[C@H]2OCC[C@@]2(C(=O)NCC2CC2)C1 | 53.4
Cc1noc(C)c1CN1CCC2(CC1)NC(=O)CC2c1ccccc1 (stereo not given) | 65.7
COc1ccc(-c2c(C)nn3c(=N)c(C#N)n[nH]c23)cc1 | 3.19
CN1CCC(CCc2ccnc(NC(=O)c3ccccn3)c2)CC1 | 67.45
Cc1cnn(CCNc2nc(C)cc(N(C)C)n2)c1 | 21.5
Cn1cnnc1S(=O)(=O)Cc1cc(Cl)c2c(c1)OCO2 | 68.4
Cc1cc(CCC(N)=O)cc(C2CCCN2Cc2ccnn2C)n1 (stereo not given) | -2.11
CCOc1nnc(CN2CCN(CCOC)C(CC)C2)s1 (stereo not given) | 28.6
Cc1ccc(-c2nc(CN3CCCC3Cn3cncn3)cs2)o1 (stereo not given) | -15.5
Cc1ccc(C(=O)N(C)CCNS(C)(=O)=O)cc1Br | 23.9
Cc1cccc(CO[C@H]2CN(c3nnc(C)s3)[C@@H]3CCCO[C@H]23)n1 | 22.2

Compound | INHIBITION [%]
COC(=O)c1ccc(Cn2nc(C)cc2C)cc1 | -60.4
CCc1cnc(CN(C(C)=O)C2CCN(CC3(O)CCCCC3)C2)o1 (stereo not given) | 5.9
CC(C)c1nsc(N2CCSCC2)n1 | -8
Cc1nc(CN2CCCN(CCOc3ccc(C#N)cc3)CC2)no1 | 56.6
CCCN1C(=O)CC(N2CCN(c3ccc(F)cc3)CC2)C1=O (stereo not given) | -34.7
CC(C(=O)NC1CC1)N1CCN(Cc2ccn(C)c(=O)c2)CC1 (stereo not given) | 7.42
Cc1nc(C)n(CC2CCCN2Cc2nc(-c3ccco3)no2)n1 (stereo not given) | 29.645
CNS(=O)(=O)c1ccc(CN2CCN3CCNC(=O)C3C2)cc1 (stereo not given) | 49.9
Cc1nn(C)cc1CN1CCc2nc3sccc3c(=O)n2CC1 | 30.5
CC(C)=CCN1C[C@@H](C(=O)O)C[C@H](C(=O)Nc2ccc(C)nc2)C1 | 28.5
CCS(=O)(=O)N1CC(=O)N(CCCc2ccccc2)CC(O)C1 (stereo not given) | 26.8
CC(C)COC(=O)N1CCCN(C(=O)c2ccnc(N(C)C)c2)CC1 | 33.4
CCN1CC(C(=O)N2CCc3cc(C(N)=O)n(C)c3C2)CCC1=O (stereo not given) | 54.5
COc1ncccc1C(=O)N1CC[C@H]2C[C@H](c3nnc(C)[nH]3)O[C@@H]2C1 | 15.4
c1ccc(-c2noc(CCCN3CCCC3Cn3cccn3)n2)cc1 (stereo not given) | 45.7
CCN(CC)C(=O)c1cc(C2CCCN2C)ccn1 (stereo not given) | 47.2
Cc1cc(C(=O)NC(C)c2nnn[nH]2)c2cccc(C)c2n1 (stereo not given) | 60
CN(C)C(c1ccccn1)C1CCC(CNC(=O)C2CCCC2)CC1 (stereo not given) | 14.6
Cn1cnnc1CCC(=O)N1CCCC(OCc2cccnc2)C1 (stereo not given) | 51
Cc1cnc(C(=O)NC(CN2CCCC2=O)c2ccccc2)cn1 (stereo not given) | -15.543
CCC(=O)N1CCC(Cc2ccccc2-c2ccncc2)(C(=O)NC)C1 (stereo not given) | 6.32
CN(C)c1cc(CNC(=O)c2ccccc2Cl)ccn1 | -7.35
O=C(O)CCc1nc2nccc(C(F)(F)F)n2n1 | -25.6
CCN(Cc1ccco1)C(C)c1nc(C(C)C)no1 (stereo not given) | -165
COc1ccc(OC)c(C2c3c(n[nH]c3C)N=C3COC(=O)C32)c1 (stereo not given) | -15
Cc1c(C(=O)NCCCS(C)(=O)=O)cccc1-c1ccccn1 | -12.1
CCn1c(C(=O)N2CCCN(CC(N)=O)CC2)cc2ccccc21 | -27.8

Compound | INHIBITION [%]
CC(=O)N1CCCC1c1cccc(NCc2ccccc2F)n1 (stereo not given) | 64.1
COc1ccccc1CNC(=O)COc1c(C)n(C)ccc1=O | 53.6
Fc1cccc2ncnc(NCC3(N4CCOCC4)CCSC3)c12 (stereo not given) | 91.1
CCOC(=O)N1CCN(C(=O)c2sc(-c3ccc(F)cc3)nc2C)CC1 | 18.8
O=C(CCc1nc(-c2ccccc2)no1)N[C@H]1COC[C@@H]1N1CCCC1 | -12.1
Cc1csc(CN2CC[C@H]3C[C@@H](c4noc(C)n4)O[C@@H]3C2)n1 | 29
CCCc1noc(C2CC(=O)N(C(C)(C)C)C2)n1 (stereo not given) | 31.9
Cc1cc(C)nc(C2CCN(C(=O)CO)CC2)n1 | 26.65
CCc1nnc(Nc2cc(C)nc(C3CCN(c4cnccn4)C3)n2)s1 (stereo not given) | 32.3
CCN(CC(=O)NC(C)C)S(=O)(=O)N1CCCC(C)C1 (stereo not given) | -13.4
CC(C)CC(=O)NC1CC2(CCN(CCF)CC2)Oc2ccccc21 (stereo not given) | 34.6
CSc1ccc(-c2noc(CN(Cc3ccccc3)C(C)C)n2)cc1 | 46.1
CCOCC1CN(C(=O)Cc2ccccn2)Cc2cn(CC)nc21 (stereo not given) | 31.4
Cc1cc2c(c(-c3cncc(C(=O)N4CCCC4)n3)c1)OC(CN)C2 (stereo not given) | 57.3
Cc1cnn(CC(C)NCc2ccccc2OCc2cccnc2)c1 (stereo not given) | 13.3
CCNC(=O)N(CCCO)C1CCCc2ccccc21 (stereo not given) | 45.7
Cc1nn(C)c(Cl)c1C1CCCN1CC(=O)Nc1cccnc1 (stereo not given) | 21.6
CC(C)C(=O)N1CCC(C)(c2cc[nH]n2)CC1 | -16.9
COc1ccc2nnc(CCC(=O)Nc3nc(C)c(C)s3)n2n1 | 24.2
CNC(=O)c1ccc(CN(C)c2ccc(C(F)(F)F)cn2)cc1 | 58.3
O=C(c1cnccn1)N1C[C@H]2CC[C@@H](C1)N(C(=O)Cc1ccsc1)C2 | 28.5
Cc1nc(C2CCCN2C(=O)COc2ccccc2)ncc1C(N)=O (stereo not given) | 52
CN(CC1(O)CCCC1)C(=O)c1cccc(Nc2cnccn2)c1 | 22
O=C(CCc1ccc(Cl)s1)N1CCC(N2CCNC2=O)CC1 | 60.9

Reference: ChEMBL document CHEMBL4513216, “Probing the Open Global Health Chemical Diversity Library for Multistage-Active Starting Points for Next-Generation Antimalarials” (ACS Infect Dis, 2020)
